In PubChem BioAssay (NCI):
Values joined by “and” are separate entries in the source; they are usually repeats but may differ in a detail not shown here. Equal values may be shown once. This is part of a sample that, as a whole, favours compounds with a hit. Of some 83,000 tested, about 20% had one in any assay.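 Compound tested at a single concentration for 48 hours in 96-well plates; a percent growth value below 10 was scored as active.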 Active and inactive are the calls of the source.

Experiments:
Experiment in all cases: NCI-60 one-dose screen, 48 h (100 = growth as untreated, 0 = no growth, -100 = all killed)
Settings in all cases: 10 µM unless noted
[1] = test system: T-47D breast
[2] = test system: BT-549 breast
[3] = test system: MDA-MB-435 melanoma
[4] = test system: SW-620 colon
[5] = test system: MCF7 breast
[6] = test system: HCT-116 colon
[7] = test system: HCC-2998 colon
[8] = test system: KM12 colon

Row | SMILES | growth [1] | growth [2] | growth [3] | growth [4] | growth [5] | growth [6] | growth [7] | growth [8]
1 | CCCCCn1sc(=O)n(Cc2ccc(CNC(=O)C(C)c3ccc(CC(C)C)cc3)cc2)c1=O (stereo not drawn) | 86.4% (inactive) and -44.8% (active) | 99.1% (inactive) and -82.4% (active) | 98.1% (inactive) and -61.5% (active) | 87.6% (inactive) and -73.1% (active) | 93.2% (inactive) and -43.1% (active) | 103% (inactive) and -82.6% (active) | 105% (inactive) and -64.3% (active) | 88.7% (inactive) and -14.3% (active)
2 | CN(C)CCCN1c2ccccc2Sc2ccc(Cl)cc21 | 77% (inactive) and 105% (inactive) and 87.2% (inactive) | 84.6% (inactive) and 114% (inactive) and 96.2% (inactive) | 21.3% (inactive) and 129% (inactive) and 55.5% (inactive) | 86.3% (inactive) and 102% (inactive) and 83.8% (inactive) | 37.8% (inactive) and 101% (inactive) and 66.6% (inactive) | 28.1% (inactive) and 110% (inactive) and 59.2% (inactive) | 58.9% (inactive) and 107% (inactive) and 91.1% (inactive) | 87.7% (inactive) and 114% (inactive) and 100% (inactive)
3 | Cc1ccc(-c2noc(C)n2)cc1 | 104% (inactive) | 98.6% (inactive) | 99% (inactive) | 108% (inactive) | 95.6% (inactive) | 101% (inactive) | 103% (inactive) | 116% (inactive)
4 | Oc1ccccc1C=NCC1CCC(CN=Cc2ccccc2O)CC1 (stereo not drawn) | 96.9% (inactive) | 113% (inactive) | 104% (inactive) | 47.4% (inactive) | 66% (inactive) | 52.8% (inactive) | 101% (inactive) | 107% (inactive)
5 | CN1CCN(C2CCN(C(=O)Nc3cc(Oc4ccc(NC(=O)C5(C(=O)Nc6ccc(F)cc6)CC5)c(F)c4)ccn3)CC2)CC1 | -66.4% (active) and 83.7% (inactive) | -68.7% (active) and 98.5% (inactive) | -93% (active) and 85.8% (inactive) | -14.2% (active) and 122% (inactive) | -42.1% (active) and 76% (inactive) | -58.6% (active) and 69.1% (inactive) | -66.8% (active) and 136% (inactive) | -46% (active) and 30.4% (inactive)
6 | O=C(/C=C\c1ccnc2ccccc12)c1ccc([N+](=O)[O-])cc1 | 70.3% (inactive) and 59.3% (inactive) | 80.4% (inactive) and 77.9% (inactive) | 93.2% (inactive) and 46.5% (inactive) | 80.6% (inactive) and 6.55% (active) | 75.8% (inactive) and 25.4% (inactive) | 0.905% (active) and -94% (active) | 82.7% (inactive) | 83.3% (inactive) and 33.1% (inactive)
7 | O=C(Nc1ccc(Br)cc1)c1cc(Br)ccc1O | 14.7% (inactive) and -7.33% (active) | -16.1% (active) and -40.7% (active) | -1.59% (active) and -13.4% (active) | 12.4% (inactive) and 4.33% (active) | 5.04% (active) and 4.44% (active) | 0.123% (active) and 0.553% (active) | 24.4% (inactive) and -42.1% (active) | 4.3% (active) and -15.4% (active)
8 | COc1ccc2ccccc2c1/C=N/N1CCCCC1 | 94.2% (inactive) | 102% (inactive) | 99.1% (inactive) | 103% (inactive) | 84% (inactive) | 102% (inactive) | 109% (inactive) | 108% (inactive)
9 | OC(COc1cccc2ccccc12)CN1CCN(c2ccc(Cl)cc2)CC1 (stereo not drawn) | 71.2% (inactive) and 96.1% (inactive) | 85.4% (inactive) and 134% (inactive) | 90.2% (inactive) and 94.6% (inactive) | 71.7% (inactive) and 98.6% (inactive) | 83.6% (inactive) and 89.7% (inactive) | 60.2% (inactive) and 83.4% (inactive) | 94.2% (inactive) | 90% (inactive) and 113% (inactive)
10 | CC1CCCC(=O)O1 (stereo not drawn) | 101% (inactive) and 106% (inactive) | 104% (inactive) and 105% (inactive) | 97.2% (inactive) and 107% (inactive) | 105% (inactive) and 104% (inactive) | 96.3% (inactive) and 101% (inactive) | 105% (inactive) and 94.6% (inactive) | 98.3% (inactive) | 97.7% (inactive) and 106% (inactive)
11 | O=C(Nc1ccc(Cl)cc1)c1cc2ccccc2cc1O | 15.9% (inactive) and 15.4% (inactive) | 23.3% (inactive) | 39.2% (inactive) and 25.9% (inactive) | 13.3% (inactive) and 5.94% (active) | 12% (inactive) and -0.605% (active) | 18.9% (inactive) and -44.3% (active) | – | 8.59% (active) and 2.94% (active)
12 | O=C(N/N=C/c1cccc2ccccc12)C1CC1 | 98.9% (inactive) and 109% (inactive) | 101% (inactive) | 117% (inactive) and 97.8% (inactive) | 110% (inactive) and 102% (inactive) | 80.3% (inactive) and 87.5% (inactive) | 106% (inactive) and 102% (inactive) | 104% (inactive) and 101% (inactive) | 108% (inactive) and 104% (inactive)
13 | COc1ccc(CCN(C)CCCC(C#N)(c2ccc(OC)c(OC)c2)C(C)C)cc1OC (stereo not drawn) | 98.2% (inactive) and 106% (inactive) | 94.4% (inactive) and 93.3% (inactive) and 94.6% (inactive) | 102% (inactive) and 93.3% (inactive) and 97.9% (inactive) | 92.8% (inactive) and 100% (inactive) and 92.6% (inactive) | 89% (inactive) and 106% (inactive) and 95.3% (inactive) | 75% (inactive) and 78.9% (inactive) and 93.4% (inactive) | – | 114% (inactive) and 115% (inactive) and 95.6% (inactive)
14 | CCOC(=O)C(C(=O)OCC)C(c1ccccc1)N1CCN(c2ccccc2)CC1 (stereo not drawn) | 108% (inactive) and 98.7% (inactive) | 103% (inactive) and 104% (inactive) | 102% (inactive) and 100% (inactive) | 113% (inactive) and 111% (inactive) | 97.8% (inactive) and 97.5% (inactive) | 98.3% (inactive) and 99.3% (inactive) | 114% (inactive) and 111% (inactive) | 111% (inactive) and 98.6% (inactive)
15 | NS(=O)(=O)c1cc2c(cc1Cl)NC(C(Cl)Cl)NS2(=O)=O (stereo not drawn) | 104% (inactive) | 70.5% (inactive) and 102% (inactive) | 101% (inactive) and 104% (inactive) | 110% (inactive) | 93.1% (inactive) and 110% (inactive) | 101% (inactive) and 100% (inactive) | 111% (inactive) | 111% (inactive)
16 | CCOc1ccc2c(S(=O)(=O)O)cccc2c1[N+](=O)[O-] | 114% (inactive) and 111% (inactive) | 119% (inactive) and 103% (inactive) | 108% (inactive) and 106% (inactive) | 107% (inactive) and 98.2% (inactive) | 107% (inactive) and 104% (inactive) | 101% (inactive) | – | 98.1% (inactive) and 103% (inactive)
17 | O=[N+]([O-])c1ccc2nc3c4ccccc4c4ccccc4c3nc2c1 | 67.9% (inactive) | 86.9% (inactive) | 95% (inactive) | 63.4% (inactive) | 65% (inactive) | 33.6% (inactive) | 89.8% (inactive) | 89.3% (inactive)
